Read-out in experiment [1]: C-C motif chemokine 2 (Homo sapiens) (UniProt P13500)
Put plainly: BSK_KF3CT_MCP1: BioMAP Diversity Plus: KF3CT Assay for Monocyte Chemoattractant Protein 1 (MCP1/CCL2) Biomarker Activity (AID 2283073). Particulars: primary human keratinocytes with fibroblasts; actives raise or lower the signal. Summed up: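 Biomarker MCP-1 is measured by ELISA in primary human keratinocytes co-cultured with foreskin fibroblasts, 24 h after chemical treatment; DMSO serves as the negative control and activity baseline.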

Read-out in experiment [2]: Matrix Metallopeptidase 9 (MMP9), MMP9 (gene 4318)
Put plainly: BSK_KF3CT_MMP9: BioMAP Diversity Plus: KF3CT Assay for Matrix Metallopeptidase 9 (MMP9) Biomarker Activity (AID 2283074).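 On AC50: MMP9 protein level quantified by ELISA in the co-culture.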 Particulars: primary human keratinocytes with fibroblasts; actives raise or lower the signal. Summed up: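 Human keratinocyte and foreskin fibroblast co-culture exposed to chemicals for 24 h; MMP9 biomarker measured by ELISA, bidirectional fitting relative to DMSO; cytotoxicity tracked by SRB total protein staining in parallel cultures.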

Read-out in experiment [3]: urokinase plasminogen activator (uPA), PLAU (gene 5328)
Put plainly: BSK_KF3CT_uPA: BioMAP Diversity Plus: KF3CT Assay for urokinase plasminogen activator (uPA) Biomarker Activity (AID 2283075). Particulars: primary human keratinocytes with fibroblasts; actives raise or lower the signal. In a few lines:
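Primary human keratinocyte/foreskin fibroblast co-culture exposed to chemical; uPA measured by ELISA at 24 h. Bidirectional fit versus DMSO, with parallel SRB total-protein staining for cytotoxicity.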

Read-out in experiment [4]: CD40, CD40 (gene 958)
Put plainly: BSK_LPS_CD40: BioMAP Diversity Plus: LPS Assay for CD40 Biomarker Activity (AID 2283076). Particulars: primary human HUVEC with PBMC; actives raise or lower the signal. Summed up:
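Using a multiplexed primary human co-culture (umbilical vein endothelium plus PBMC), CD40 was read by ELISA 24 h after dosing, with cytotoxicity tracked by sulforhodamine B staining of parallel cultures and activity fitted bidirectionally versus DMSO.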

Read-out in experiment [5]: E-selectin (Homo sapiens) (UniProt P16581)
Put plainly: BSK_LPS_Eselectin: BioMAP Diversity Plus: LPS Assay for Eselectin Biomarker Activity (AID 2283077). The settings on record: primary human HUVEC with PBMC; actives raise or lower the signal. In a few lines: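 Dose chemical onto LPS-driven HUVEC/PBMC co-culture; after 24 h, run ELISA for E-selectin; fit up- and down-going responses relative to DMSO control.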

Read-out in experiment [6]: Interleukin-8 (IL8), CXCL8 (gene 3576)
Put plainly: BSK_LPS_IL8: BioMAP Diversity Plus: LPS Assay for Interleukin-8 (IL8) Biomarker Activity (AID 2283078). The settings on record: primary human HUVEC with PBMC; actives raise or lower the signal. Summed up: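 In this LPS system, chemical-treated human umbilical vein endothelium/PBMC co-cultures were harvested at 24 h for IL-8 ELISA.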

A short description of experiment [7]: BSK_LPS_SRB: Viability Assessment in the BioMAP Diversity Plus: LPS Assay (AID 2283079).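 Further: total protein by sulforhodamine B absorbance as a cytotoxicity measure; measured one day after compound addition; fitted in both directions against DMSO so loss or gain of signal counts.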 Particulars: primary human HUVEC with PBMC. In a few lines:
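Cytotoxicity endpoint in human endothelial–PBMC co-culture: 24 h exposure, then SRB (0.1%) staining, 560 nm read.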

Read-out in experiment [8]: Interleukin-1 alpha (IL1a), IL1A (gene 3552)
Put plainly: BSK_LPS_IL1a: BioMAP Diversity Plus: LPS Assay for Interleukin-1 alpha (IL1a) Biomarker Activity (AID 2283080). Particulars: primary human HUVEC with PBMC; actives raise or lower the signal. Summed up: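 Primary human HUVEC and PBMC co-culture stimulated with LPS is dosed and harvested at 24 h. Both increases and decreases in ELISA-measured IL-1a are scored relative to DMSO.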

Read-out in experiment [9]: Monocyte Chemoattractant Protein-1 (MCP1), CCL2 (gene 6347)
Put plainly: BSK_LPS_MCP1: BioMAP Diversity Plus: LPS Assay for Monocyte Chemoattractant Protein-1 (MCP1) Biomarker Activity (AID 2283081).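 On AC50: secreted MCP-1 protein quantified by ELISA in culture supernatant.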 Particulars: primary human HUVEC with PBMC; actives raise or lower the signal. Summed up: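 Values derive from bidirectional fitting against DMSO of ELISA-measured MCP-1 in a human primary endothelial and mononuclear cell co-culture, 24 h after chemical addition under LPS activation.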

Experiment [10] in a line: BSK_LPS_PGE2: BioMAP Diversity Plus: LPS Assay for Prostaglandin E2 (PGE2) Biomarker Activity (AID 2283082).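 On AC50: secreted prostaglandin E2 measured by ELISA in LPS-stimulated co-culture.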 The settings on record: primary human HUVEC with PBMC; actives raise or lower the signal. Summed up:
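LPS-activated HUVEC/PBMC co-culture; cmpd dosed, 24 h; PGE2 by ELISA; bidirectional fit vs DMSO; SRB (0.1%, TCA-fixed, 560 nm) in parallel plates for overt cytotox.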

Read-out in experiment [11]: Macrophage colony-stimulating factor (MCSF), CSF1 (gene 1435)
Put plainly: BSK_LPS_MCSF: BioMAP Diversity Plus: LPS Assay for Macrophage colony-stimulating factor (MCSF) Biomarker Activity (AID 2283083). The settings on record: primary human HUVEC with PBMC; actives raise or lower the signal. Summed up:
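Bidirectional fit versus DMSO of ELISA-measured M-CSF in co-cultured human umbilical vein endothelial cells and PBMC, sampled 24 h after dosing.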

Read-out in experiment [12]: Tissue Factor, F3 (gene 2152)
Put plainly: BSK_LPS_TissueFactor: BioMAP Diversity Plus: LPS Assay for Tissue Factor Biomarker Activity (AID 2283084). Particulars: primary human HUVEC with PBMC; actives raise or lower the signal. In a few lines:
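Read-out: CD142 ELISA, 24 h. System: LPS-driven human endothelial/PBMC co-culture. Analysis: up- or down-signal fitted against DMSO.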

Read-out in experiment [13]: Tumor necrosis factor (Homo sapiens) (UniProt P01375)
Put plainly: BSK_LPS_TNFa: BioMAP Diversity Plus: LPS Assay for Tumour Necrosis Factor alpha (TNFa) Biomarker Activity (AID 2283085). Particulars: primary human HUVEC with PBMC; actives raise or lower the signal. Summed up: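 Read-out is ELISA of TNFa in primary human endothelial cell–PBMC co-cultures at 24 h after compound. Activity in either direction was fitted against DMSO.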

Read-out in experiment [14]: Vascular cell adhesion molecule 1 (VCAM1), VCAM1 (gene 7412)
Put plainly: BSK_LPS_VCAM1: BioMAP Diversity Plus: LPS Assay for Vascular cell adhesion molecule 1 (VCAM1) Biomarker Activity (AID 2283086). Particulars: primary human HUVEC with PBMC; actives raise or lower the signal. In a few lines: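 HUVEC + PBMC co-culture, LPS system; compound 24 h; VCAM-1 by ELISA; bidirectional fit vs DMSO control; parallel SRB (0.1%, TCA-fixed, 560 nm) for cytotoxicity.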

Read-out in experiment [15]: CD38, CD38 (gene 952)
Put plainly: BSK_SAg_CD38: BioMAP Diversity Plus: SAg Assay for CD38 Biomarker Activity (AID 2283087). The settings on record: primary human HUVEC with PBMC; actives raise or lower the signal. Summed up:
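Human HUVEC plus PBMC co-culture stimulated with superantigen; CD38 measured by ELISA 24 h after chemical dosing. Fluorescence read-out, bidirectional fit against DMSO; cytotoxicity tracked in parallel by SRB and Alamar Blue.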

Read-out in experiment [16]: CD40, CD40 (gene 958)
Put plainly: BSK_SAg_CD40: BioMAP Diversity Plus: SAg Assay for CD40 Biomarker Activity (AID 2283088). The settings on record: primary human HUVEC with PBMC; actives raise or lower the signal. Summed up:
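Endpoint derived by fitting increases or decreases versus DMSO controls. CD40 is detected by fluorescence ELISA in a human vascular co-culture of endothelium and PBMC at 24 h.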

Read-out in experiment [17]: CD69, CD69 (gene 969)
Put plainly: BSK_SAg_CD69: BioMAP Diversity Plus: SAg Assay for CD69 Biomarker Activity (AID 2283089).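 On AC50: cell surface CD69 protein quantified by ELISA with fluorescence detection.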 Particulars: primary human HUVEC with PBMC; actives raise or lower the signal. In a few lines:
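Values derive from bidirectional fitting relative to DMSO vehicle. Cells: umbilical vein endothelium plus peripheral blood mononuclear cells, treated 24 h before fluorescent ELISA for CD69.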

Read-out in experiment [18]: Monocyte Chemoattractant Protein-1 (MCP1), CCL2 (gene 6347)
Put plainly: BSK_SAg_MCP1: BioMAP Diversity Plus: SAg Assay for Monocyte Chemoattractant Protein-1 (MCP1) Biomarker Activity (AID 2283090). The settings on record: primary human HUVEC with PBMC; actives raise or lower the signal. Summed up:
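MCP-1 levels in the endothelial–PBMC SAg co-culture were quantified by ELISA at 24 h post-dosing; both increases and decreases versus DMSO scored. Cytotoxicity monitored by SRB total protein in parallel cultures.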

Read-out in experiment [19]: E-selectin (Homo sapiens) (UniProt P16581)
Put plainly: BSK_SAg_Eselectin: BioMAP Diversity Plus: SAg Assay for Eselectin Biomarker Activity (AID 2283091). Particulars: primary human HUVEC with PBMC; actives raise or lower the signal. Summed up: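 Endpoint values derive from bidirectional fitting relative to DMSO, using ELISA-measured E-selectin in a human vascular co-culture (umbilical vein endothelium plus PBMC) sampled 24 h after dosing.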

Where “and” joins values, the source holds several entries; their conditions need not be identical. Equal entries are not always repeated. Some compounds were tested as several samples or in several runs, with calls that do not always agree. Calls of active or inactive are those of the source. How the source made its calls: active means hit-call score of the fitted dose curve at least 0.9, where 1 is the maximum; inactive means score below 0.9.

Chain of E-selectin (Homo sapiens) (P16581 whole entry, looked up): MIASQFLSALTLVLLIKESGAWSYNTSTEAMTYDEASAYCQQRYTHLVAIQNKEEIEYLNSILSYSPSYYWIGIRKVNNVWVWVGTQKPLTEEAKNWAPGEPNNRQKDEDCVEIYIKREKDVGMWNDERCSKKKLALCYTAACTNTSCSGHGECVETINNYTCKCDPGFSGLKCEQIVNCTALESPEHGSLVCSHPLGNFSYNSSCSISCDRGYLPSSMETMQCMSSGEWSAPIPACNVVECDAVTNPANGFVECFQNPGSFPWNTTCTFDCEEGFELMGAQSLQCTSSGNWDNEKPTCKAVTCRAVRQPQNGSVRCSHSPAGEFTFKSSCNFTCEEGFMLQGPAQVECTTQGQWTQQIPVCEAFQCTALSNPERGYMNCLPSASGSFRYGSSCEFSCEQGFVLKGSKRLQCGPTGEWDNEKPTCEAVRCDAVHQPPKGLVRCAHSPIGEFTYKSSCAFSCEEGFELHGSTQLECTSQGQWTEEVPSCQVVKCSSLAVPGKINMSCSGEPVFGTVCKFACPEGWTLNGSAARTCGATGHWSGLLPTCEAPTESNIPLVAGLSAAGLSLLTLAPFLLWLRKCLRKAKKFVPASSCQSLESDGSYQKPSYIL
Chain of Tumor necrosis factor (Homo sapiens) (P01375 whole entry, looked up): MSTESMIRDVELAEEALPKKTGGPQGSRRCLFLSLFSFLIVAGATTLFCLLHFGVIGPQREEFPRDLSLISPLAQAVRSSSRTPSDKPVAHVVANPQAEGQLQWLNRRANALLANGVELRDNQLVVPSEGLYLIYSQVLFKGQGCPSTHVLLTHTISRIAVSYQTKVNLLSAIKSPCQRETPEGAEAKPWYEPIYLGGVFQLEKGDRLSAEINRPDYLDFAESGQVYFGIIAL

Broadly, the AC50 is the concentration at which the activity in the assay is half-maximal. With `O=P(O)(O)CCC(F)(F)C(F)(F)C(F)(F)C(F)(F)C(F)(F)C(F)(F)C(F)(F)C(F)(F)F`, the outcome in experiment [1], in [2], in experiment [3], in experiment [4], in experiment [5] and in experiment [6] was inactive. Further, the result in [7], in experiment [8], in experiment [9], in [10], in [12] and in experiment [13] was inactive. The result in [14], in experiment [15], in [16], in experiment [17], in experiment [18] and in experiment [19] was inactive. Besides, the AC50 in experiment [4] is 30 µM (active); in experiment [7] it was 35.3 µM (active); in experiment [10], 30 µM (active); in experiment [11] it was 27.7 µM (active) and 30 µM (active); in experiment [15], 30 µM (active); in [16], 30 µM (active).

Consider `Oc1c(Cl)cc(Cl)cc1Sc1cc(Cl)cc(Cl)c1O`, for which the AC50 in experiment [1] was 2.23 µM (active) and 2.57 µM (active); in [2], 1.88 µM (active) and 2.08 µM (active); in experiment [3] it was 3.48 µM (active) and 3.57 µM (active); in experiment [4], 14.2 µM (active); in experiment [5], 35.1 µM (active) and 31.9 µM (active); in experiment [6] it was 36.5 µM (active) and 33.4 µM (active). In addition, the AC50 is 20 µM (active) and 6.67 µM (active) in experiment [7]; 35.4 µM (active) and 35.6 µM (active) in experiment [8]; 31.4 µM (active) and 30.1 µM (active) in experiment [9]; 20 µM (active) in experiment [10]; 26.3 µM (active) in experiment [11]; 34 µM (active) and 33.6 µM (active) in [12]. Also, the concentration at half-maximal activity (AC50) was 29.9 µM (active) and 30 µM (active) in experiment [13]; 32.9 µM (active) and 30.9 µM (active) in experiment [14]; 9.47 µM (active) and 9.95 µM (active) in [15]; 13.8 µM (active) and 9.99 µM (active) in experiment [16]; 13.2 µM (active) and 16.2 µM (active) in [17]; 8.87 µM (active) and 5.21 µM (active) in experiment [18]. Moreover, in [19], the concentration at half-maximal activity (AC50) was 8.08 µM (active) and 7.11 µM (active). Besides, the result in experiment [10] was inactive.

The record behind these values is PubChem BioAssay (EPA / NIEHS).
